TrxR1 substrate: is turned over as a substrate by rat TrxR1; O89049; purified TrxR1 substrate turnover, NADPH consumption readout; Potency, µM (series often up to 114 µM); 0.01% of 390,000 active; further: nearly all actives have a fitted effect of over 50% in size
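Rat TrxR1, dispensed at 90 nM, was prereduced with 400 uM NADPH (final) for 5 min at ~22 deg C, then incubated with compound 15 min before 400 uM selenite. A first-read NADPH fluorescence drop versus no-compound background flagged substrates.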
PKM2 act: increases activity of human pyruvate kinase M2; P14618; purified PKM2, Kinase-Glo ATP luminescence, activation; response scale: 0% is enzyme alone, no compound; Potency, µM (highest dose often 57.5 µM), usual class: activators; 0.34% of 260,000 active; AID 1631; further: nearly all actives have a fitted effect of over 55% in size
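Kinase-Glo luminescence reports ATP generated from ADP (0.1 mM) and PEP (0.5 mM) by purified hPK-M2 after 1 h at room temperature, pH 7.2 imidazole buffer; intermediate enzyme activity allows detecting inhibitors and activators.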
IDH1 R132H inh: blocks human mutant IDH1 R132H enzyme; IDH1-R132H enzyme, NADPH consumption, diaphorase/resazurin fluorescence; Potency, µM (top dose mostly 76.6 µM), most hits filed as inhibitors; AID 602179; 0.093% of 390,000 active; O75874; further: nearly all actives have a fitted effect of over 65% in size
Target sequence (O75874 whole entry R132H, stated change not applied): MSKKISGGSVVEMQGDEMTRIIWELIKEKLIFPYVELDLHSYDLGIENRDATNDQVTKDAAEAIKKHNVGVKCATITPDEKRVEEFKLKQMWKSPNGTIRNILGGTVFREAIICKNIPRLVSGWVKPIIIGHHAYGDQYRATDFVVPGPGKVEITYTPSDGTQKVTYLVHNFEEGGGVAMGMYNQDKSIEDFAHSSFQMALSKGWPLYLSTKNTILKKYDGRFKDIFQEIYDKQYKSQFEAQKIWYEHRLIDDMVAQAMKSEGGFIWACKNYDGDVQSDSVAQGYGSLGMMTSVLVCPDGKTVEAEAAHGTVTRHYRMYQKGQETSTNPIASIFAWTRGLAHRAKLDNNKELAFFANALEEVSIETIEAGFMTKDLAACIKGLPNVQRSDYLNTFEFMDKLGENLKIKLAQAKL
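IDH1-R132H (0.5 ug/mL) preincubated 30 min with compound, then NADPH (0.016 mM) and alpha-KG (2 mM) added; 80 min at RT, pH 7.5. Remaining NADPH coupled via diaphorase/resazurin to fluorescence (540/590 nm); concentration-response curves normalized to no-enzyme control.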
TrxR1 inh: rat TrxR1 inhibition; O89049; 1% of 390,000 active; Potency, µM (highest dose often 114 µM), hits mostly inhibitors; recombinant rTrxR1, NADPH fluorescence consumption, selenite substrate; further: nearly all actives have a fitted effect of over 65% in size
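Rat TrxR1 (90 nM in the dispensed reagent) was pre-reduced with 400 uM NADPH for 5 min at room temperature, then incubated with compound for 15 min. After 400 uM selenite was added, NADPH fluorescence (Ex 340/Em 450 nm) was followed for 8 min.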
GALK inhibitor: galactokinase (human) inhibition; Purified GALK, Kinase-Glo residual ATP luminescence; Potency, µM (highest dose often 57.5 µM), actives largely listed as inhibitors; P51570; 0.007% of 270,000 active
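ATP-depletion format; final 35 uM ATP, 100 uM D-galactose, 5 nM enzyme; pH 8.0 HEPES/Mg2+ buffer; 60 min RT; luminescence read 10 min after detection reagent.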
Anesthetic bind: binds horse apoferritin like a general anesthetic; P02791; apoferritin/1-aminoanthracene competitive binding, fluorescence; Potency, µM (doses to about 77.5 µM), usual class: inhibitors; 0.074% of 350,000 active; AID 485281; further: nearly all actives have a fitted effect of over 20% in size
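Read-out: endpoint 1-AMA fluorescence, excitation 380 nm and emission 535 nm, after compounds sit 10 min at room temperature with 10 uM horse-spleen apoferritin in 50% saturated 1-AMA/PBS. Values come from four-parameter Hill fits.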
Hits are given with their value; – = inactive; ? = inconclusive; · = not tested or not shown; [ ] = remark or other dose. This is a sample that favours compounds with a hit; in the whole collection about 1.3% have one here. The call rests on the fitted dose curve; in most records, active means well fitted curve in the direction sought with a large enough effect; inconclusive means small, poorly fitted or top-dose-only effect, or another doubt; inactive means no such curve, though single readings can be large; an effect the other way counts as inactive or inconclusive.

SMILES	TrxR1 substrate	PKM2 act	IDH1 R132H inh	TrxR1 inh	GALK inhibitor	Anesthetic bind
CC(=O)n1cc(CO)c2ccccc21	–	–	–	–	·	–
O=C(CN1CCCCCCC1)N/N=C/c1ccc([N+](=O)[O-])o1	–	–	–	?	–	?
Cc1cc(NC(=S)NC(=O)C2CC2)ccc1Br	–	–	–	45µM	–	?
COc1cc([N+](=O)[O-])ccc1-c1ccc(/C=N\n2cnnc2)o1	–[2.29 µM]	–[11.5 µM]	–	–	–	–
N#Cc1cccc(NC(=S)Nc2ccccc2)c1	–	–	–	44.7µM	–	–
CCOC(=O)C1=C(CN2CCN(c3ccccc3F)CC2)NC(=O)NC1c1ccc(Cl)cc1 (configuration not stated)	–	·	–	–	·	–
Cc1cc2n(n1)SC(Nc1cc(Cl)ccc1Cl)N2 (configuration not stated)	–	–	–	7.08µM	–	–
O=C(NC(=S)NCc1ccc(F)cc1)c1ccccc1	–	–	–	13µM	·	–
CC(=O)NC(Cc1c(F)c(F)c(F)c(F)c1F)C(=O)NCC(N)C(=O)c1ccccc1 (configuration not stated)	–	·	·	–	·	·
CCS(=O)(=O)c1ncc(Cl)c(C(=O)N(Cc2ccccc2)Cc2ccco2)n1	–	·	–	2.82µM	·	–
COc1ccc(-c2ccc(CCC(=O)O)o2)cc1	–	?	–	18µM	–	–
Cc1ccc(NC(=O)N2CCc3c([nH]c4ccccc34)C2c2ccccc2F)c(Cl)c1 (configuration not stated)	–	·	–	–	·	–
O=[N+]([O-])c1ccccc1-c1ccc(C(=S)N2CCCCC2)o1	–	?	–	–	–	?
O=C1C(Cl)=C(Nc2ccccc2)C(=O)c2ccccc21	–	–	–	0.631µM	–	–
O=c1c(Cl)cc(Cl)nn1-c1ccccc1	–	–	–	25µM	–	–
CC(=O)CCS(=O)(=O)c1ccc(NC(C)=O)cc1	–	–	–	40µM	–	–
Cc1ccc2oc(-c3ccc(C)c(NC(=O)/C=C/c4ccc(Cl)cc4)c3)nc2c1	–[11.4 µM]	·	–	–	·	–
Cc1cc(NC(=O)CSc2ccc(-c3ccccc3)nn2)no1	–	16µM	–	–	–	–
O=C1Nc2c(c(=O)[nH]c(=O)n2-c2ccccc2)C1(NS(=O)(=O)c1ccc(Cl)cc1)C(F)(F)F (configuration not stated)	–	·	–	–	·	–
CC(=O)c1c(C)[nH]c(C(=O)Nc2ccc(C)c(S(=O)(=O)N(C)C)c2)c1C	–	–	–	–	–	–
Cc1oc(-c2ccc(Cl)cc2)nc1CS(=O)CC(=O)NC1CCCC1 (configuration not stated)	–	·	–	45µM	–	–
O=C1COc2ccc(C(=O)COC(=O)/C=C/c3ccco3)cc2N1	–	·	–	50µM	·	·
O=C(C[n+]1cccc2cc(Cl)ccc21)c1ccc2ccccc2c1	–[0.0914 µM]	·	·	–	·	·
Cc1ccc(C(C2=C(O)CC(C)(C)CC2=O)C2C(=O)CC(C)(C)CC2=O)s1 (configuration not stated)	–	–	–	10µM	–	?
Cc1onc(-c2c(Cl)cccc2Cl)c1C(=O)N[C@H]1C(=O)N2[C@H]1SC(C)(C)[C@H]2C(=O)O	·	·	·	·	·	–
SMILES	TrxR1 substrate	PKM2 act	IDH1 R132H inh	TrxR1 inh	GALK inhibitor	Anesthetic bind
CCCn1c(CC)nc([N+](=O)[O-])c1S(=O)(=O)c1ccccc1	–	–	–	0.32µM	–	–
O=C1C(Br)=C(c2ccccc2)C(c2ccccc2)=C1c1ccccc1	–	·	–	0.708µM	·	·
O=C1Nc2cc(S(=O)(=O)N3CCCC3)ccc2N2CCCC12 (configuration not stated)	–	–	–	50.1µM	–	–
CS(=O)(=O)c1ccc(NCCc2ccccn2)c([N+](=O)[O-])c1	–[0.457 µM]	14µM	–	–	–	–
COc1ccc(C(=O)CCN2CCCC(C)C2)cc1 (configuration not stated)	–	·	–	?	–	–
CCCCNC(=O)[C@@H]1CC=C[C@@H]2CCN(CCCC)C(=O)[C@@H]21	–	·	·	–	·	·
CCOc1ccccc1N(C)C(=O)C1CCCN(c2ncnc3onc(-c4ccc(F)cc4)c23)C1 (configuration not stated)	–	·	–	–	·	–
CCOc1cc(/C=C2\C(=O)ON=C2c2ccccc2)cc(Br)c1O	–	·	–	14µM	?	–
O=C(CCOc1ccccc1)N1CCN(S(=O)(=O)c2cccs2)CC1	–	12.6µM	–	–	–	–
Cc1cc(C(=O)N/N=C/c2ccc(O)c(O)c2O)c(C)n1-c1ccccc1	–	28.2µM	–	–	–	–
Cc1oc2ncn(CC(C)C)c(=O)c2c1C(=O)N1CCN(c2cccc(C(F)(F)F)c2)CC1	–	·	–	–	·	?

Compound activity deposited in PubChem by National Center for Advancing Translational Sciences (NCATS).
